Where “and” joins values, the source holds several entries; their conditions need not be identical. Equal entries are not always repeated. Unmarked numbers belong to inactive results. Results filed as inconclusive are left out. Calls of active or inactive are those of the source. Unless noted, calls come from the whole dose curve; as a rule, active = well fitted curve in the direction sought with a large enough effect in the repeat runs; inconclusive = weak or mixed curves; inactive = no such curve, though single readings can be large; an effect the other way counts as inactive or inconclusive.

The record followed here is PubChem BioAssay (Tox21).

Assay [1] in a line: Caspase-3/7 induction in HepG2 cells by small molecules, qHTS assay (AID 1346978). Note: nearly all actives have a fitted effect of over 15% in size. Note: potency is the fitted concentration of half-maximal effect. Summed up: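 Wild-type HepG2 cells, 2,000/well, settled 5 hr at 37 C and 5% CO2, then compound-treated for 17 hr; caspase-3/7 activity read by luminescent Caspase-Glo 3/7 after 30 min at room temperature.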
The nature of assay [2]: Caspase-3/7 induction in CHO-K1 cells by small molecules, qHTS cell viability counter screen (AID 1346979). Note: nearly all actives have a fitted effect of over 35% in size. Note: potency is the fitted concentration of half-maximal effect. Summed up: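 CellTiter-Fluor viability check, qHTS format: wild-type CHO-K1, 16hr compound treatment, 1hr reagent incubation, fluorescence read.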
Assay [3] can be described thus: Caspase-3/7 induction in CHO-K1 cells by small molecules, qHTS assay (AID 1346980). Note: % is set by controls: 0 for no effect and ±100 for the full control effect; nearly all actives have a fitted effect of over 15% in size. The method, boiled down:
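Wild-type CHO-K1 cells exposed to compounds for 17hr at 37 C, 5% CO2. Caspase-3/7 activity then measured by Caspase-Glo 3/7 luminescence after 30min at room temperature.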

The nature of assay [4]: Caspase-3/7 induction in HepG2 cells by small molecules, qHTS cell viability counter screen (AID 1346981). Note: nearly all actives have a fitted effect of over 30% in size. Note: potency is the fitted concentration of half-maximal effect. The method, boiled down: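 The parent HepG2 line is plated at 2,000 cells per well and rested 5 hr before compound pinning from DMSO stocks. Following a 16-hr treatment at 37 C, a fluorogenic live-cell substrate (CellTiter-Fluor) reports viability after 1 hr.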
In assay [5] the target is Voltage-gated inwardly rectifying potassium channel KCNH2 (Homo sapiens) (UniProt Q12809). Briefly: Human Ether-a-go-go-Related Gene (hERG) channel small molecule antagonists: fluorescence cell-based qHTS assay (AID 1671200). Note: nearly all actives have a fitted effect of over 50% in size. Note: potency is the fitted concentration of half-maximal effect. Summed up:
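Kinetic two-minute fluorescence traces, sampled at 1 s, were collected following thallium stimulus of U2OS cells (1000 per well) that had been cultured overnight at 37 C and loaded with FluxOR II.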

The target of assay [6] is Acetylcholinesterase (Homo sapiens) (UniProt P22303). Briefly: Acetylcholinesterase (AChE) small molecule antagonists: colormetric cell-based qHTS assay (AID 1347395; calls by dose curve; note: % is set by controls: 0 for no effect and ±100 for the full control effect; nearly all actives have a fitted effect of over 30% in size). The method, boiled down:
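AChE inhibition read colorimetrically via DTNB–thiocholine in SH-SY5Y cells. Compound 30 min, substrate 90 min, both 37 C.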

For assay [7] the target is unchanged. Briefly: Acetylcholinesterase (AChE) small molecule antagonists: enzyme-based qHTS assay (AID 1347397; calls by dose curve; note: % is set by controls: 0 for no effect and ±100 for the full control effect; nearly all actives have a fitted effect of over 55% in size). Conditions: Potency: AChE enzyme activity inhibition. The method, boiled down: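 In this quantitative HTS, compounds from the Tox21 10K collection were preincubated 30 min at ambient temperature with recombinant human AChE dispensed at 50 mU/mL. Hydrolysis of acetylthiocholine was then followed for 10 min by DTNB colour development.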

Assay [8] has the same target. Briefly: Acetylcholinesterase (AChE) small molecule antagonists: fluorescence cell-based qHTS assay (AID 1347398; calls by dose curve; note: % is set by controls: 0 for no effect and ±100 for the full control effect; nearly all actives have a fitted effect of over 50% in size). Conditions: Potency: AChE activity. The method, boiled down:
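Cells (SH-SY5Y) attached overnight, were dosed with compound or DMSO vehicle for 30 min at 37 C, and then incubated 40 min at room temperature with acetylthiocholine and Thiolite Green; green fluorescence indexed AChE activity.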

Assay [9] shares this target. Briefly: Acetylcholinesterase (AChE) small molecule antagonists: enzyme-based qHTS assay with human liver microsomes (AID 1347399; calls by dose curve; note: % is set by controls: 0 for no effect and ±100 for the full control effect; nearly all actives have a fitted effect of over 60% in size). Conditions: Potency: qHTS inhibition. Summed up: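 Recombinant human AChE (50 mU/mL in the enzyme mix) and human liver microsomes (0.25 mg/mL final) were preincubated with compound and NADPH (0.25 mg/mL final) for 30 min at 37 C. Acetylthiocholine/DTNB was then added; thiocholine was read colorimetrically after 10 min at room temperature.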

Assay [10] addresses Cytochrome P450 2D6 (Homo sapiens) (UniProt P10635). Briefly: Cytochrome P450 Family 2 Subfamily D Member 6 (CYP2D6) small molecule antagonists: luciferase reporter qHTS assay (AID 1671196). Note: nearly all actives have a fitted effect of over 50% in size. Note: potency is the fitted concentration of half-maximal effect. Summed up:
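Quantitative HTS of Tox21 chemicals against CYP2D6 using a luminescent proluciferin substrate. After NADPH addition, 1 h room-temperature reaction; luminescence recorded 20 min post detection reagent.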

In assay [11] the target is Cytochrome P450 2C19 (Homo sapiens) (UniProt P33261). Briefly: Cytochrome P450 Family 2 Subfamily C Member 19 (CYP2C19) small molecule antagonists: luciferase reporter qHTS assay (AID 1671197). Note: nearly all actives have a fitted effect of over 65% in size. Note: potency is the fitted concentration of half-maximal effect. Summed up: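 Light output is proportional to CYP2C19 activity: proluciferin substrate is converted to luciferin, then detected by a luciferin detection reagent that also stops the 1 h, 37C NADPH-driven reaction. Ketoconazole serves as positive control.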

In assay [12] the target is Cytochrome P450 2C9 (Homo sapiens) (UniProt P11712). Briefly: Cytochrome P450 Family 2 Subfamily C Member 9 (CYP2C9) small molecule antagonists: luciferase reporter qHTS assay (AID 1671198). Note: nearly all actives have a fitted effect of over 50% in size. Note: potency is the fitted concentration of half-maximal effect. The method, boiled down: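 P450-Glo proluciferin substrate with CYP2C9 enzyme; 10 min RT preincubation, then NADPH regeneration 1 h at 37C; luciferin detection reagent 20 min RT, luminescence in relative luminescence units.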

Assay [13] addresses Cytochrome P450 3A4 (Homo sapiens) (UniProt P08684). Briefly: Cytochrome P450 Family 3 Subfamily A Member 4 (CYP3A4) small molecule antagonists: luciferase reporter qHTS assay (AID 1671201). Note: nearly all actives have a fitted effect of over 50% in size. Note: potency is the fitted concentration of half-maximal effect. Summed up:
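Proluciferin-to-luciferin conversion by CYP3A4, NADPH-regenerated, 1 h RT; luminescence read as RLU. Ketoconazole as control.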

The target of assay [14] is Nuclear receptor subfamily 1 group I member 2 (Homo sapiens) (UniProt O75469). Briefly: Human pregnane X receptor (PXR) small molecule agonists, qHTS assay (AID 1346982). Note: potency is the fitted concentration of half-maximal effect; nearly all actives have a fitted effect of over 35% in size. Summed up:
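After plating in 5% charcoal-stripped FBS and a 5 hr rest, PXR-Luc HepG2 cells received compounds in DMSO. Following 24 hr at 37 C, ONE-Glo was added and light output read.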

Assay [15] deals with Cytochrome P450 1A2 (Homo sapiens) (UniProt P05177). Briefly: Cytochrome P450 Family 1 Subfamily A Member 2 (CYP1A2) small molecule antagonists: luciferase reporter qHTS assay (AID 1671199). Note: nearly all actives have a fitted effect of over 50% in size. Note: potency is the fitted concentration of half-maximal effect. Summed up:
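Quantitative high-throughput format using the P450-Glo CYP1A2 system. Reaction initiated by NADPH regeneration solution, 1 h at room temperature, then stopped with detection reagent; luminescence measured 20 min later.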

The target of assay [16] is Nuclear receptor subfamily 1 group I member 2 (Rattus norvegicus) (UniProt Q9R1A7). Briefly: Rat pregnane X receptor (rPXR) activation by small molecules, qHTS assay (AID 1346983). Note: % is set by controls: 0 for no effect and ±100 for the full control effect; nearly all actives have a fitted effect of over 20% in size. Conditions: rPXR luciferase reporter cells, One-Glo luminescence, 24 h; max activation: hits give high values. Summed up:
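Cell-based rPXR activation assay: rPXR cells, 2,000 per well, rested 5hr at 37 C, then exposed to compounds in DMSO for 24 hr at 37 C. Luciferase activity read by One-Glo luminescence after 30 min at room temperature.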

Sequence of Cytochrome P450 2D6 (Homo sapiens) (P10635 whole entry, looked up): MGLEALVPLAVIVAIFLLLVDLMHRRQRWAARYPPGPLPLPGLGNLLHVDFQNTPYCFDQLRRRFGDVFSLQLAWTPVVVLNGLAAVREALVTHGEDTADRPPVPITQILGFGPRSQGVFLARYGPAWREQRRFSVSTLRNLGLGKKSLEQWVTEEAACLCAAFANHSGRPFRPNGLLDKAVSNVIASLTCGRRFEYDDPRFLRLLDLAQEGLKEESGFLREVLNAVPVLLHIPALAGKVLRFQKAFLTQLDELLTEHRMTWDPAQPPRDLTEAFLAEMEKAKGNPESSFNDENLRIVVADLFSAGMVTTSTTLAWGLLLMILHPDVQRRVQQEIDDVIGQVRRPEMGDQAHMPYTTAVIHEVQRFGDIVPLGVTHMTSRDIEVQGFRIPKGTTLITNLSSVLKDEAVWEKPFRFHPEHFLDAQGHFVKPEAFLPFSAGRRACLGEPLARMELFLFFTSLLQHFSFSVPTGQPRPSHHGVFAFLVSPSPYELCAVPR
Sequence of Cytochrome P450 2C19 (Homo sapiens) (P33261 whole entry, looked up): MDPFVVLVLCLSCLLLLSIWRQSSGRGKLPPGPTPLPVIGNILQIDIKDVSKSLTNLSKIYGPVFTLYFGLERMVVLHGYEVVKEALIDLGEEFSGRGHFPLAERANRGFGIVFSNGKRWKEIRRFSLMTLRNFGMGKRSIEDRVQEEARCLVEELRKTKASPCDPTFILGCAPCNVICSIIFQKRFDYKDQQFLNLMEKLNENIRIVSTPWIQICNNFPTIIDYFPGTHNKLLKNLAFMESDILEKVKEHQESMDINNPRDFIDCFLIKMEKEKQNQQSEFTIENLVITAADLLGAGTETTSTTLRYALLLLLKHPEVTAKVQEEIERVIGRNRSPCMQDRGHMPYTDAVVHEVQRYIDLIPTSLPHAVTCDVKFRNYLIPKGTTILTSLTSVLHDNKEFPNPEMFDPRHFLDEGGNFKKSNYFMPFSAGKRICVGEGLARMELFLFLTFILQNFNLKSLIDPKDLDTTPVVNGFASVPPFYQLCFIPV
Sequence of Voltage-gated inwardly rectifying potassium channel KCNH2 (Homo sapiens) (Q12809 whole entry, looked up): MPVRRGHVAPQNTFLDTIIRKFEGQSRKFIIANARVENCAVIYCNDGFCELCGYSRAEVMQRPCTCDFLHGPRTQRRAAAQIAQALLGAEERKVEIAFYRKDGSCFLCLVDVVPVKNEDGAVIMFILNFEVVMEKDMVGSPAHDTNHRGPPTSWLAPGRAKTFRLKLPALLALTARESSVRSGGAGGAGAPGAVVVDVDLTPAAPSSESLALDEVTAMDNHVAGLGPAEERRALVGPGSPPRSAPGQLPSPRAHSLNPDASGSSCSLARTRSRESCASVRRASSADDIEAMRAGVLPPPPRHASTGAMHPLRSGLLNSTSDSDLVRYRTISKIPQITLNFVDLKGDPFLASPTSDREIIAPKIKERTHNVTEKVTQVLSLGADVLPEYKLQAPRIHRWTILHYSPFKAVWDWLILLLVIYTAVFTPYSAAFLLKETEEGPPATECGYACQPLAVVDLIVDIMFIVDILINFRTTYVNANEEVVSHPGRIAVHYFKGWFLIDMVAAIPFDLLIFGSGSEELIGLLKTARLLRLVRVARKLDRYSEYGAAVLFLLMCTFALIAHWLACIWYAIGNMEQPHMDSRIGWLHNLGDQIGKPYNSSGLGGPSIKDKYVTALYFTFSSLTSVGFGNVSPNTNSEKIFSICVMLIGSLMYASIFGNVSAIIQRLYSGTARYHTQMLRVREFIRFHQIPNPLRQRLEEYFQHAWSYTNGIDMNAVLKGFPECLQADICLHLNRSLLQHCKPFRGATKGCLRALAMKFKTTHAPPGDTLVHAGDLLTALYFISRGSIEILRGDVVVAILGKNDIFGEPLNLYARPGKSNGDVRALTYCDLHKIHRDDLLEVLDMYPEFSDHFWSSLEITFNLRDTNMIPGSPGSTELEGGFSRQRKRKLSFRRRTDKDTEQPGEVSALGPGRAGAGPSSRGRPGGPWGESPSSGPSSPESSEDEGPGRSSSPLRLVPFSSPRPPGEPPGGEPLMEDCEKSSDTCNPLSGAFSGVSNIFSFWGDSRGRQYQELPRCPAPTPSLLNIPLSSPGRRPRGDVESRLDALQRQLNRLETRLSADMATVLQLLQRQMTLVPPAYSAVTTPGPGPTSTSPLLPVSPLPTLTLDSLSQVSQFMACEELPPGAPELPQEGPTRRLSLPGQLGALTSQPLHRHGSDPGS
Sequence of Acetylcholinesterase (Homo sapiens) (P22303 whole entry, looked up): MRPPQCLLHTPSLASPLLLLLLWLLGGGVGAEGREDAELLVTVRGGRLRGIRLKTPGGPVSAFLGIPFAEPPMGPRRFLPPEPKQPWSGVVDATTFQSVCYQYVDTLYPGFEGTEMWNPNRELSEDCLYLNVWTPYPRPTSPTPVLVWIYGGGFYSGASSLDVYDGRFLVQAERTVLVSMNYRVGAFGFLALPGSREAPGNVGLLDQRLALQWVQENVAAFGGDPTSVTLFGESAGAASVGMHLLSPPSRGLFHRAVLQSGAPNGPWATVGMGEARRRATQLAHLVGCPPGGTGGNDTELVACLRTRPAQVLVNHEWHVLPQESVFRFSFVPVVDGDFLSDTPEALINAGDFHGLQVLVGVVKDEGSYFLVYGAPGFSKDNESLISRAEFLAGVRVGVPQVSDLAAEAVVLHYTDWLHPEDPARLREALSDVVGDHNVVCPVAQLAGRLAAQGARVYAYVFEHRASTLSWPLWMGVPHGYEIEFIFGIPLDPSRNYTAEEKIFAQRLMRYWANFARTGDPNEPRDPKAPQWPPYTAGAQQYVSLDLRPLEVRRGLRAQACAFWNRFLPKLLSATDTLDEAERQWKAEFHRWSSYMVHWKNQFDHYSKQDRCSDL
Sequence of Cytochrome P450 1A2 (Homo sapiens) (P05177 whole entry, looked up): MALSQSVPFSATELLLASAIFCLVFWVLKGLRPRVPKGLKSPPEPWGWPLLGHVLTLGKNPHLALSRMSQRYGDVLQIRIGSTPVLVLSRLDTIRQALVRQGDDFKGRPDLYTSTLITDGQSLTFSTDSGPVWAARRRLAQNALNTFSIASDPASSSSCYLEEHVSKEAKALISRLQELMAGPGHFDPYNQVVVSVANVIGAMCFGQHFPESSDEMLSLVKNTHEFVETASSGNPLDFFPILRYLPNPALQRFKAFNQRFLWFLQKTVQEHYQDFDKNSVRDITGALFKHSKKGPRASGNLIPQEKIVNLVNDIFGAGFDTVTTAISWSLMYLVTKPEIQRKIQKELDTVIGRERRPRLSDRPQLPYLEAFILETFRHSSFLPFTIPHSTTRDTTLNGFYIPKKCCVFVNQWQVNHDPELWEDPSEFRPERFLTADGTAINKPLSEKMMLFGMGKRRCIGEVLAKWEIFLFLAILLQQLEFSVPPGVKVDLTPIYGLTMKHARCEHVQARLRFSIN
Sequence of Nuclear receptor subfamily 1 group I member 2 (Homo sapiens) (O75469 whole entry, looked up): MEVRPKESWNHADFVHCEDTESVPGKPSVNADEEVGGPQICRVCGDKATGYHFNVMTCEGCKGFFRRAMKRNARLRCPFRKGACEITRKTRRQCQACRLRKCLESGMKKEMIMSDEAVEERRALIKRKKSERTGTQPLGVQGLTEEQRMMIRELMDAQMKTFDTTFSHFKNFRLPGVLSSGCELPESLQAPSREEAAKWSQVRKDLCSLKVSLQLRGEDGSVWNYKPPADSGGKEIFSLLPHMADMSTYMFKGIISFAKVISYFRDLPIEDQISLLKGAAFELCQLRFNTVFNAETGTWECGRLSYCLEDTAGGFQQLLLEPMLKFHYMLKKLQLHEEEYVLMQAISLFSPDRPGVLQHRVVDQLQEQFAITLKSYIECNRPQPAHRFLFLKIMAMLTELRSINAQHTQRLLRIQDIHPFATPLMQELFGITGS
Sequence of Cytochrome P450 2C9 (Homo sapiens) (P11712 whole entry, looked up): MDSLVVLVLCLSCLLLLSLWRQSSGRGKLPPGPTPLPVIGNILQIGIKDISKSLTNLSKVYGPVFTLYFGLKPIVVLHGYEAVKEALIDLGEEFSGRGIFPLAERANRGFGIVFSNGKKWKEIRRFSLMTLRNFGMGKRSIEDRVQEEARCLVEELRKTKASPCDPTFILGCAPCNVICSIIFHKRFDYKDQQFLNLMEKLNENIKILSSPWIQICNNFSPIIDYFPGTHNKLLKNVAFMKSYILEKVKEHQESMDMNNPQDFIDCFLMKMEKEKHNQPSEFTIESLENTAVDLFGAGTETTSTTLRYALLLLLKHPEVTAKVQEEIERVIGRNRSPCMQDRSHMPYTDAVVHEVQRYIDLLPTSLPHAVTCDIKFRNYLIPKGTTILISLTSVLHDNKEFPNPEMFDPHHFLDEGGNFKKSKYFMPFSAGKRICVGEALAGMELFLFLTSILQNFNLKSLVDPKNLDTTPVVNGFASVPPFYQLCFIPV
Sequence of Cytochrome P450 3A4 (Homo sapiens) (P08684 whole entry, looked up): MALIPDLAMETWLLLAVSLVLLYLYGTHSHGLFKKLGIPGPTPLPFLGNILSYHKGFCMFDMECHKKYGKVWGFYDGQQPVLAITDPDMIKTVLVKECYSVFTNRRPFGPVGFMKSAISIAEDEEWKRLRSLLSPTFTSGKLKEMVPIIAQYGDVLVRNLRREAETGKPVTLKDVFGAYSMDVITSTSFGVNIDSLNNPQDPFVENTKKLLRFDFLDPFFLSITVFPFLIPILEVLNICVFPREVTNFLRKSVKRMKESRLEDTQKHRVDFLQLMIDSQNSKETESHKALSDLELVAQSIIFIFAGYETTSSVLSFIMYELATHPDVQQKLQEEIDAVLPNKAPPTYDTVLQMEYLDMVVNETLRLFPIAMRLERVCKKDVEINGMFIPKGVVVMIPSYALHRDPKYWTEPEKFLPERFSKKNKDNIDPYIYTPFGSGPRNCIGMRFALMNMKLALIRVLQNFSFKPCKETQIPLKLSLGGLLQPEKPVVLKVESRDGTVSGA

In the case of `O.O.O.O.O.O.O.O=S(=O)([O-])[O-].[Co+2]`, the Potency result in assay [1], in assay [2], in assay [3], in assay [4] and in assay [5] was “inactive” in each case.

Regarding `O=C(NC(=O)c1ccccc1Cl)Nc1ccc(OC(F)(F)F)cc1`, the Potency result in assay [1], in [2], in assay [3], in [4], in assay [6] and in assay [7] was “inactive” throughout. Besides, the Potency entry in assay [8], in assay [9], in [10], in assay [11], in assay [12] and in assay [5] was “inactive” each time. For the same molecule, the Potency entry in assay [13] was “inactive”.

Turning to `CCCCn1cc[n+](C)c1.[Cl][Fe-]([Cl])([Cl])[Cl]`, the Potency entry in assay [1], in [2], in [3], in assay [4] and in [5] was “inactive” in each case.

In the case of `Nc1ccccc1-c1ccccc1`, the Potency entry in assay [1], in [2], in [3], in [4], in [6] and in assay [7] was “inactive” each time. Moreover, the Potency entry in assay [8], in assay [9] and in assay [5] was “inactive” in each case. The Potency in assay [11] was 35.4 µM (active); in [12] it was 31.5 µM (active).

On to `S=C=Nc1ccccc1`, for which the Potency entry in assay [1], in assay [2], in assay [3], in assay [4], in [6] and in [8] was “inactive” throughout. In addition, the Potency result in assay [9] and in assay [5] was “inactive” each time. In addition, the Potency is 63.1 µM (active) in [14]; 73.3 µM (active) in assay [10]; 65.3 µM (active) in [12]; 32.7 µM (active) in [15]; 32.7 µM (active) in assay [13].

With `Cc1ccc([N+](=O)[O-])[c]2c1[O][Hg]2`, the Potency entry in assay [1], in assay [3], in assay [6], in assay [8] and in [9] was “inactive” throughout. The Potency was 1.68 µM (active) in assay [2]; 21.1 µM (active) in [4]; 0.668 µM (active) in assay [14]; 0.871 µM (active) in [12]; 3.23 µM (active) in assay [15]; 6.01 µM (active) in [5]. For the same molecule, in assay [13], the Potency is 7.76 µM (active).

With `CSSC`, the Potency in assay [1] is 24.6 µM (active); in assay [11], 80.6 µM (active). The Potency result in [2], in assay [3], in assay [4], in [6], in assay [7] and in assay [8] was “inactive” each time. Moreover, the Potency entry in assay [9], in assay [10], in assay [5] and in assay [13] was “inactive” throughout.

As to `C[C@]12C/C(=C/O)C(=O)C[C@@H]1CC[C@@H]1[C@@H]2CC[C@@]2(C)[C@H]1CC[C@]2(C)O`, the Potency result in [1], in assay [3], in [4], in assay [6], in [7] and in assay [8] was “inactive” each time. The Potency result in [9], in assay [10], in assay [11], in assay [15] and in assay [5] was “inactive” each time. For the same molecule, the Potency in assay [2] was 43.7 µM (active); in [12], 35.9 µM (active) and 27.5 µM (active). Moreover, the max activation in assay [16] was 1.42%.

In the case of `CC(=O)[O-].CC(=O)[O-].O.O.O.[Pb+2]`, the Potency result in [1], in [2], in [3], in assay [4] and in assay [5] was “inactive” in each case.

For `O.O.O.O=C([O-])[C@H]([O-])[C@@H]([O-])C(=O)[O-].O=C([O-])[C@H]([O-])[C@@H]([O-])C(=O)[O-].[K+].[K+].[Sb+3].[Sb+3]`, the Potency result in assay [1], in [3], in assay [4], in assay [6], in [7] and in assay [8] was “inactive” each time. Also, the Potency result in [5] was “inactive”. Besides, the Potency in assay [2] was 17.3 µM (active).

Consider `COP(=S)(NC(C)C)Oc1ccc(C)cc1[N+](=O)[O-]` (configuration not stated), for which the Potency entry in [1], in assay [2], in assay [3], in [4], in assay [6] and in assay [8] was “inactive” throughout. The Potency entry in assay [9] and in assay [5] was “inactive” throughout. Besides, the Potency in assay [14] was 30.6 µM (active); in assay [11], 0.283 µM (active); in assay [12], 2.52 µM (active); in assay [15] it was 11.2 µM (active); in assay [13] it was 0.633 µM (active).

Turning to `CC(=O)[O-].CC(=O)[O-].[Co+2]`, the Potency result in [1], in assay [2], in assay [3], in assay [4] and in assay [5] was “inactive” throughout.

`O=c1[nH]c(Cl)c(Cl)cc1Cl`: the Potency result in assay [1], in assay [2], in assay [3], in assay [4], in assay [6] and in [7] was “inactive” in each case. For the same molecule, the Potency entry in assay [8], in assay [9], in assay [11], in [5] and in assay [13] was “inactive” throughout. In addition, the Potency in [12] is 39.9 µM (active).

Take `Brc1cccc(-c2ccccc2)c1`: the Potency result in assay [1], in assay [3], in assay [4], in assay [6], in [7] and in assay [8] was “inactive” each time. For the same molecule, the Potency result in assay [9], in assay [10], in [11], in assay [5] and in [13] was “inactive” in each case. The Potency in assay [14] is 24.5 µM (active); in [15], 12.7 µM (active).

As to `O=C(N[C@H]1N=C(c2ccccc2F)c2cccc3c2N(CC3)C1=O)c1cc2ccccc2[nH]1`, the Potency result in assay [1], in assay [3], in [4], in assay [6], in assay [7] and in [8] was “inactive” each time. For the same molecule, the Potency entry in [9], in [10], in assay [11], in assay [15] and in assay [13] was “inactive” throughout. Besides, the Potency is 18.8 µM (active) in [14], 7.76 µM (active) in assay [12] and 7.56 µM (active) in assay [5].

In the case of `O=S(=O)(O)F`, the Potency result in [1], in assay [2], in [3], in [6], in assay [7] and in assay [8] was “inactive” in each case. The Potency entry in assay [9], in [12], in assay [15], in assay [5] and in [13] was “inactive” throughout. Moreover, the Potency in assay [14] was 53.8 µM (active).
